Assay outcomes as filed in PubChem BioAssay.
The list is not random: actives were taken first. Their share in the collection is about 4.7%.
D3 antag: qHTS of D3 Dopamine Receptor Antagonist: qHTS; AID 652054, 2013; 360,000 compounds, 2.5% hits; D(3) dopamine receptor (Homo sapiens), P35462; max response, negative = inhibition, %; D3R cells, DiscoveRx beta-arrestin luminescence, antagonist mode; stronger effect = lower value; in the data active = max response below about -50%; inconclusive = no clear call, values can overlap the other calls; note: % is set by controls: 0 for no effect and ±100 for the full control effect
Target sequence (P35462 whole entry, looked up): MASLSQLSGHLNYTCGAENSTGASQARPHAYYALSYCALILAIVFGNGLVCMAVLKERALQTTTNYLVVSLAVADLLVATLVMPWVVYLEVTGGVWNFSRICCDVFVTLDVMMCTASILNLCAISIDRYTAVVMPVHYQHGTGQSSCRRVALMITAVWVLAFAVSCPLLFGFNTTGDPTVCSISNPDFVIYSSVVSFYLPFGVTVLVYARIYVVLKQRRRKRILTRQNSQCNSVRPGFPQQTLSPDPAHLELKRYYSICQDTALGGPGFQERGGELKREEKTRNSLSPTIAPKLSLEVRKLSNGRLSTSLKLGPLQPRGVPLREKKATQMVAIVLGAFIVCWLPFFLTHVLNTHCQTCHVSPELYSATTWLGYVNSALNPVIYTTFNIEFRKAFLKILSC
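Cells plated overnight at 1500 cells/well, then exposed to library compounds with dopamine controls for 90 minutes at 37 degrees C. DiscoveRx reagent added for 30–60 minutes at room temperature; luminescence read, quantitative HTS format.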
ATXN viability: Viability Counterscreen for Primary qHTS for Inhibitors of ATXN expression; S2 cells (HEK-293 line with an ATXN2-luciferase reporter) viability, CellTiter-Fluor protease fluorescence, 24 h; Potency, µM (titrated, usually from 56.7 µM), actives largely listed as cytotoxic; 400,000 compounds, 0.49% hits; note: potency is the fitted concentration of half-maximal effect; nearly all actives have a fitted effect of over 40% in size
DRD3 agonist: qHTS of D3 Dopamine Receptor Agonist: qHTS | max activation, % | D3R DiscoveRx beta-arrestin cells, luminescence, 90 min | D(3) dopamine receptor (Homo sapiens), P35462 | AID 652048, 2013 | 410,000 compounds, 0.58% hits; in the data active = max activation above about 30%; note: 0% is about no effect
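Agonist-mode cell screen: cells plated at 1500/well and incubated overnight at 37 °C, then exposed to library compounds for 90 min at 37 °C. Detection reagent was added for 30–60 min at room temperature, and luminescence was read.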
ATXN2 expr inh: Primary qHTS for Inhibitors of ATXN expression | HEK-293 ATXN2-luciferase reporter, luminescence, 24 h | Potency, µM (top dose mostly 57 µM), for the others: at the top dose activity change, negative = inhibition, actives largely listed as inhibitors | 360,000 compounds, 0.72% hits | AID 1745845, 2022; note: potency is the fitted concentration of half-maximal effect; % is set by controls: 0 for no effect and ±100 for the full control effect; nearly all actives have a fitted effect of over 55% in size
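qHTS (up to 57 uM final) was run with 24 h compound exposure of reporter cells at 37 °C. Each well was multiplexed: SteadyGlo luminescence measured ATXN2-luciferase expression after a fluorogenic Gly-Phe-AFC viability readout (25 uM final).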
HepG2 tox: qHTS for Inhibitors of TGF-b: Cytotox Counterscreen; HepG2 CAGA-GFP viability, ATP luminescence, 18 h; Potency, µM (titrated, usually from 46.1 µM), for inactives: at the top dose activity change, negative = cytotoxicity, actives largely listed as cytotoxic; 410,000 compounds, 0.76% hits; AID 588856, 2011; note: potency is the fitted concentration of half-maximal effect
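CellTiter-Glo luminescence gave cytotoxicity after 18 hours at 37 degrees C. The cells were HepG2 CAGA-GFP in 1% FBS DMEM, stimulated with 500 pg/mL TGF-beta after compound addition. %Activity was normalised to no-cell wells (complete cell-killing) and DMSO (no toxicity), and curves were fitted and classified.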
TGFb SMAD3 inh: qHTS for Inhibitors of TGF-b; 410,000 compounds, 1.2% hits; Potency, µM (top dose mostly 46.1 µM), for inactives: at the top dose activity, negative = inhibition, usual class: inhibitors; HepG2 CAGA-GFP TGF-b/SMAD3 reporter, GFP fluorescence, 18 h; TGF-beta stimulated, 500 pg/mL final; note: potency is the fitted concentration of half-maximal effect; % is set by controls: 0 for no effect and ±100 for the full control effect; nearly all actives have a fitted effect of over 65% in size
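Cell-based qHTS in HEPG2 carrying a CAGA-GFP Smad reporter; compounds added before 500 pg/mL final TGF-beta, 18 h incubation at 37 degrees C, GFP fluorescence quantified per cell by imaging cytometry.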
Numbers without * were called inactive; i = inactive; ? = inconclusive; / = no result given. Unless noted, calls come from the whole dose curve; as a rule, active = well fitted curve in the direction sought with a large enough effect; inconclusive = small, poorly fitted or top-dose-only effect, or another doubt; inactive = no such curve, though single readings can be large; an effect the other way counts as inactive or inconclusive.

SMILES | D3 antag | ATXN viability | DRD3 agonist | ATXN2 expr inh | HepG2 tox | TGFb SMAD3 inh
CN1CCN(c2ccc(NC(=O)c3ccc4ccccc4c3)cc2)CC1 | ? | i | -19 | 14µM* | -9% | -1%
C#CCN(C[C@@H]1[C@@H](OC(=O)NCc2ccco2)[C@@H](OC(=O)NCc2ccco2)Cn2c(=O)ccc(=O)n21)S(=O)(=O)c1ccc(C)cc1 | -3 | 25µM* | 5 | 14µM* | -34% | ?
COc1ccc(C)cc1Nc1n[n+](-c2ccccc2)c(-c2cc(OC)c(OC)cc2Br)s1 | 0 | 22µM* | -40 | ? | -22% | ?
COc1ccc(NC(=O)c2c(NCc3cccc(OC)c3)sc3c2CCC3)cc1 | / | ? | 4 | -4% | -22% | -19%
COc1ccc(CNC2CCCc3ccccc32)cc1OC (stereo unspecified) | 4 | i | -24 | -13% | -1% | 6%
CCOCCOc1cc(NCc2ccccc2)c2ncn(C(C)C)c2c1 | ? | ? | -12 | ? | -111% | ?
CC1=NN(C(N)=S)C(=O)C1N=Nc1cccc(C)c1 (stereo unspecified) | -18 | i | 3 | / | -38% | 1.8µM*
FC(F)(F)C(F)(F)C(F)(F)c1nc2ccccc2[nH]1 | / | / | / | / | -35% | -8%
Cc1ccc(-c2nc3cccnc3o2)cc1NC(=O)COc1ccc(Cl)cc1C | 12 | 28µM* | 0 | 32µM* | 17% | 4%
CC(C)C(=O)Nc1cccc(C(=O)OCC(=O)c2ccc(Cl)cc2Cl)c1 | 44 | ? | 31* | 42% | 1% | -18%
Clc1ccc(Cl)c(OCCN2CCOCC2)c1 | -52* | i | 8 | -2% | -20% | -9%
CCOC(=O)c1c(-c2ccccc2)oc2ccc(NS(=O)(=O)c3ccc(C)cc3C)cc12 | / | ? | 4 | ? | -60% | ?
CCn1c(C)c(C)c2cc(C(=O)NCCN3CCCCCC3)ccc21 | -81* | i | -18 | -14% | 2% | 7%
CS(=O)(=O)c1ncc(Cl)c(C(=O)N(Cc2ccc(Cl)cc2)Cc2ccco2)n1 | / | / | -29 | 5.6µM* | 3.2µM* | 5µM*
Cc1oc2c(C)c3oc(=O)c4c(c3cc2c1C)CCCC4 | 26 | ? | 32* | -11% | 3% | 15%
CCN(CCCNC(=O)c1cc2c(=O)[nH]c3ccc(C)cc3c2s1)Cc1ccccc1 | / | ? | 4 | ? | 13µM* | 11µM*
Clc1ccc(CNC2CCN(Cc3ccccc3)CC2)cc1 | -17 | i | -21 | -22% | -49% | -25%
COc1ccccc1N(C)c1cc2c(c3c1ccn3C)C1CCC2O1 (stereo unspecified) | -3 | ? | -8 | -35% | -48% | 16µM*
CCOCCCNC(=O)c1c(NC(=O)c2nc(SCC)ncc2Cl)sc2c1CCCC2 | / | / | / | / | -2% | 16%
COc1ccc(/C=N/Nc2snc(SC)c2C#N)cc1OC | 0 | i | 0 | 42% | 2% | 27%
COc1cc(S(=O)(=O)N2CCN(C)CC2)ccc1Cl | -87* | i | 0 | 6% | -18% | -2%
N#Cc1cccc(NC(=O)Cn2c3[n+](c4ccc(C(F)(F)F)cc42)CCCCC3)c1 | -74* | i | -52 | -2% | 7% | -5%
O=C1c2[nH]nc(-c3ccccc3O)c2C(c2cccc(O)c2)N1Cc1ccncc1 (stereo unspecified) | / | i | -4 | -3% | -8% | ?
Cc1ccc(S(=O)(=O)n2cc(-c3ccccc3)c(N)n2)cc1 | 7 | i | 23 | -5% | 10% | -21%
C=CCn1c(SCC(=O)Nc2ccc(C(=O)O)cc2)nc2sc(C)c(C)c2c1=O | -5 | ? | 9 | 5% | -8% | -6%
SMILES | D3 antag | ATXN viability | DRD3 agonist | ATXN2 expr inh | HepG2 tox | TGFb SMAD3 inh
Cc1ccc(SC[C@H](Cc2ccccc2)N2CCN(CCc3ccccc3)CCC2=O)cc1 | -58* | i | -60 | 0% | -46% | -19%
Cc1ccn2c(Cc3ccccc3)c(-c3ccccc3)nc2c1 | -17 | i | -6 | 36% | -19% | -3%
CSCC[C@H](NC(=O)[C@H](Cc1ccccc1)n1c(=O)[nH]c2ccccc2c1=O)C(=O)N1CCC(C(=O)O)CC1 | 11 | i | 32* | 8% | -8% | 0%
CSc1ccc(CN2CCC(C)(Oc3cccc(C#N)c3)C2)cc1 (stereo unspecified) | ? | i | -6 | -19% | -35% | -3%
O=C(NCC(c1ccco1)N1CCCCC1)c1cccs1 (stereo unspecified) | 5 | i | -5 | -6% | 16% | 3%
OC(CNCC1CCCO1)Cn1c2ccc(Cl)cc2c2cc(Cl)ccc21 (stereo unspecified) | 4 | ? | -2 | ? | -100% | ?
C=CCn1c(=S)[nH]c2cc(C(=O)Nc3ccc(F)cc3)ccc2c1=O | 2 | i | 47* | -2% | 5% | 8%
CCOc1ccc(CCN2C(=S)N([C@@H](Cc3ccc(O)cc3)CN3CCC[C@@H]3CN3C(=S)NC[C@@H]3Cc3ccc(O)cc3)C[C@@H]2Cc2ccc(O)cc2)cc1 | ? | ? | -5 | ? | / | /
CC1CCCCN1Cc1c(C#N)c2ccccc2n1C (stereo unspecified) | -66* | i | -11 | 5% | -14% | -33%
CCOC(=O)/C(=C\c1ccc(OC(F)F)cc1)C1=Nn2c(nnc2-c2ccc(Cl)cc2)SC1 | -90* | ? | -9 | ? | 2.5µM* | 4µM*
Nc1cc2nc3ccccc3oc-2cc1=O | ? | ? | -9 | -15% | 4.5µM* | ?
CCCn1c(=N)n(CC(=O)c2cccs2)c2ccccc21 | -4 | i | -6 | -12% | -24% | 4%
COc1ccc(Br)cc1CNC(=O)CCCn1c(=O)c2cccn2c2cccnc21 | / | / | -13 | / | -28% | ?
CCOc1ccccc1C1C(C(=O)Nc2ccccc2)=C(C)Nc2nc(SCC(=O)c3ccc(C)cc3)nn21 (stereo unspecified) | / | i | -10 | 10% | -16% | ?
COc1cc(C(CCN2CCOCC2)c2c(OC)cc(OC)c3c(-c4ccccc4)cc(=O)oc23)cc(OC)c1OC (stereo unspecified) | -10 | ? | -3 | -22% | 11µM* | ?
CCCCn1nnnc1C(c1ccc(OC)cc1)N1CCN(C/C=C/c2ccccc2)CC1 (stereo unspecified) | -107* | ? | -19 | -36% | -35% | ?
Oc1cccnc1CN1CCCCC1 | 12 | i | -5 | -2% | 25% | 16%
Cn1c2ccccc2c2cc(C(=O)N3CCOc4ccc(C(C)(O)CCn5cccn5)cc4C3)ccc21 (stereo unspecified) | / | i | / | / | / | /
